Data on 11 compounds can be found in ChEMBL document CHEMBL1157539, “Thousands of chemical starting points for antimalarial lead identification” (Nature, 2010).

Holding throughout (assay type): functional
Test [1] relates to Plasmodium falciparum. The test is described as follows: GSK_TCMDC: Inhibition of Plasmodium falciparum 3D7 in whole red blood cells, using parasite LDH activity as an index of growth. Test compounds present at 2uM.
For test [2], the system named is Plasmodium falciparum. As to the kind of experiment: GSK_TCMDC: Inhibition of Plasmodium falciparum Dd2 in whole red blood cells, using parasite LDH activity as an index of growth. Test compounds present at 2uM.
The subject of test [3] is HepG2. As to the kind of experiment: GSK_TCMDC: Percent inhibition of human HepG2 cell line. Test compounds present at 10uM.

As a reminder, the Inhibition is the change of the read-out against control, counted positive when it falls.

Consider `CC(C)(C)Nc1cc(C2CC2)nc(-c2ccccn2)n1`, for which the Inhibition in test [1] is 88%; in test [2] it was 75%; in test [3], 0%.

On to `CNC(=O)/C=C/c1cc(NC(=O)Nc2cc(C)nc3c(F)cccc23)ccc1OC`, for which the Inhibition stood at 98% in test [1], 70% in test [2] and 0% in test [3].

With `CC1(C)CNCc2cc(NC(=O)/C=C/c3ccc(Cl)cc3)ccc21.Cl`, the Inhibition in test [1] stood at 82%; in test [2], 26%; in test [3], 23%.

For the compound `Cc1cc2c(cc1C(F)(F)F)N(C(=O)Nc1cnc(OCCN(C)C)c(C(F)(F)F)c1)CC2`, the values for the Inhibition in test [1], in test [2] and in test [3] were 88%, 25% and 28%, respectively.

Take `Cc1ccc(NC(=O)Nc2ccccc2F)cc1-c1ccc(C(=O)Nc2ccncc2)cc1`: the results for the Inhibition in test [1], in test [2] and in test [3] were 99%, 54% and 36%, respectively.

Regarding `CC1(C)N=C(N)N=C(N)N1c1ccc(Cl)cc1.O=C(O)c1cc2ccccc2c(Cc2c(O)c(C(=O)O)cc3ccccc23)c1O`, the values for the Inhibition in test [1], in test [2] and in test [3] were 95%, 4% and 42%, respectively.

With `Cc1nc2nc(N)nc(N)c2c(C)c1Cc1ccc(O)cc1.Cl`, the Inhibition in test [1] was found to be 94%; in test [2], 0%; in test [3], 64%.

For the compound `CN(C)c1cccc2c1nc(-c1ccco1)n2CC1CCCN1.O=C(O)C(F)(F)F` (stereo not drawn), the Inhibition came out at 86% in test [1], 46% in test [2] and 0% in test [3].

Regarding `COc1cc2nc(N3CCC(CNC(=O)c4ccc(-c5ccc(-c6noc(C)n6)cc5)cc4)CC3)nc(N)c2cc1OC`, the figures for the Inhibition in test [1], in test [2] and in test [3] were 98%, 100% and 96%, respectively.

With `CC(C)(c1ccccc1)c1ccc(O)c(CN2CCOCC2)c1`, the Inhibition in test [1] amounted to 99%; in test [2], 88%; in test [3], 0%.

Consider `Cc1ccccc1CN1CCCN(Cc2ccc(C(=O)Nc3ccc(C(C)(C)C)cc3)cc2)CC1.O=C(O)C(F)(F)F`, for which the figures for the Inhibition in test [1], in test [2] and in test [3] were 89%, 5% and 52%, respectively.
